BAZ2B block: BAZ2B (human) inhibition; AlphaScreen BAZ2B-H3K14Ac peptide displacement; Potency, µM (titrated, usually from 114 µM), inactives show top-dose activity change, negative = inhibition, hits mostly inhibitors; 4.4% of 360,000 active; Q9UIF8; further: on the % scale 0 is the no-effect control and ±100 the full control effect; nearly all actives have a fitted effect of over 60% in size
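BAZ2B (50 nM) with biotin-H3(5-23)K14Ac peptide (50 nM) in PBS pH 7.4, 0.01% Tween-20, preformed 30 min, then compound 30 min at room temperature; top concentration 110uM. AlphaScreen streptavidin donor/nickel chelate acceptor beads (10 ug/mL final), 20 min dark, signal read.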
VDR inhibitor: vitamin D3 receptor (human) inhibition | P11473 | VDR-SRC2-3 peptide fluorescence polarization, 2 h | Potency, µM, without a hit: max response, negative = inhibition, actives largely listed as inhibitors | 0.93% of 400,000 active | AID 504847; further: on the % scale 0 is the no-effect control and ±100 the full control effect
Target sequence (P11473 whole entry, looked up): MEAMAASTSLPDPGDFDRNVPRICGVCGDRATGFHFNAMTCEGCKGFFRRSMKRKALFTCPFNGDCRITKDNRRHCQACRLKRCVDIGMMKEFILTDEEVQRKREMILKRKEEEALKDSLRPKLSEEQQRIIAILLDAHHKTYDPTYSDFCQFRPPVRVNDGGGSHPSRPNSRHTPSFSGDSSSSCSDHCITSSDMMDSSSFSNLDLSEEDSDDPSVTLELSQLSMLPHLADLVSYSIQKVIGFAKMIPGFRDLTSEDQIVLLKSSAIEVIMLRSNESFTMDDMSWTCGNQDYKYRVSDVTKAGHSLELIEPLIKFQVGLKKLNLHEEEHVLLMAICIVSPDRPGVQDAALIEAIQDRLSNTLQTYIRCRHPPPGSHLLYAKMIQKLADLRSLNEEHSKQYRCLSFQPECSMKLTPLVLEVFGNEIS
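Two reagent solutions held at 4 deg C in the dark were dispensed, compounds pinned at 23 nl, and the mixture incubated 2 h at room temperature. Read-out: fluorescence polarization of VDR–SRC2-3 peptide binding.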
HP1b binding inh: inhibitors of HP1-beta chromodomain binding to methylated histone tails. P83916. AlphaScreen HP1-beta / biotin-H3K9me3 peptide binding. Potency, µM (top dose mostly 114 µM), without a hit: top-dose activity change, negative = inhibition, most hits filed as inhibitors. 0.56% of 390,000 active. AID 540317; further: nearly all actives have a fitted effect of over 70% in size
Target sequence (P83916 whole entry, looked up): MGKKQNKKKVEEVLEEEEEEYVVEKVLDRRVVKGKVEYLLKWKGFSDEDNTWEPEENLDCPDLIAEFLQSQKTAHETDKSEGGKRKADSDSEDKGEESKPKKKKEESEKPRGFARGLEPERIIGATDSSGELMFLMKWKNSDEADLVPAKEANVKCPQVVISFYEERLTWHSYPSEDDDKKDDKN
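Compound inhibition of the preformed complex between 50 nM HP1-beta and 50 nM biotinylated H3K9me3 peptide was read by AlphaScreen. Buffer was PBS pH 7.4 with 0.01% Tween-20. Incubations ran 30 min at room temperature, with 10 ug/mL donor/acceptor beads.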
JMJD2A Tudor inh: JMJD2A Tudor domain (human) inhibition | O75164 | AlphaScreen JMJD2A-Tudor / H3K4me3 peptide binding | Potency, µM (doses to about 114 µM), without a hit: at the top dose activity change, negative = inhibition, hits mostly inhibitors | 4.4% of 390,000 active; further: on the % scale 0 is the no-effect control and ±100 the full control effect; nearly all actives have a fitted effect of over 50% in size
G9a inh: blocks human histone lysine methyltransferase G9a | Q96KQ7 | AID 504332 | Potency, µM (doses to about 102 µM), without a hit: at the highest dose activity, negative = inhibition, hits mostly inhibitors | 8.8% of 350,000 active | G9a H3K9 monomethylation, AlphaScreen, 2 h; further: on the % scale 0 is the no-effect control and ±100 the full control effect; nearly all actives have a fitted effect of over 75% in size
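Step 1: enzyme (final 20 nM) with compound, 15 min RT. Step 2: substrate peptide 500 nM and SAM 20 uM, 2 h RT. Step 3: anti-H3K9me1 antibody and AlphaScreen beads, 10 min, then plate read.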
PLK1 PBD inh: inhibitors of human PLK1 polo-box domain binding | Plk1 PBD binding of FITC phosphopeptide, fluorescence polarization | Potency, µM, for inactives: max response, negative = inhibition, hits mostly inhibitors | 2.8% of 360,000 active; further: series mostly up to about 57 µM; on the % scale 0 is the no-effect control and ±100 the full control effect; nearly all actives have a fitted effect of over 65% in size
VDR confirm: confirmation of human vitamin D receptor inhibitors; shares compounds with VDR inhibitor; VDR-coactivator inhibition assay, qHTS confirmation; Potency, µM, most hits filed as inhibitors; 89% of 840 active; AID 602199
VDR FP: blocks human VDR-coactivator binding in fluorescein assay. shares compounds with VDR inhibitor. Potency, µM (doses to about 57.1 µM), inactives show at the highest dose activity change, negative = inhibition, hits mostly inhibitors. 48% of 840 active. VDR-coactivator binding, fluorescein fluorescence polarization
VDR bla reporter: VDR (human) inhibition, cell-based beta-lactamase validation. shares compounds with VDR inhibitor. VDR beta-lactamase reporter cells, FRET ratio; cells co-treated with VDR agonist LG190178. Potency, µM (top dose mostly 46.1 µM), without a hit: at the top dose activity change, negative = inhibition, actives largely listed as inhibitors. 23% of 840 active. AID 602202; further: on the % scale 0 is the no-effect control and ±100 the full control effect
VDR cytotox: counter-screen for vitamin D receptor inhibitors: cytotoxicity; shares compounds with VDR inhibitor; cytotoxicity counter-screen, cell viability, qHTS; Potency, µM (doses to about 48.3 µM), for the others: at the top dose activity change, negative = cytotoxicity, usual class: cytotoxic; 18% of 840 active; AID 602204;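 further: plate controls were DMSO for no effect and high-concentration cycloheximide for full effect; nearly all actives have a fitted effect of over 75% in size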
Active calls of the source: *; ? = inconclusive; · = no result shown; [ ] = remark or other dose. The list is not random: actives were taken first. Their share in the collection is about 11%. The call rests on the fitted dose curve; in most records, active means well fitted curve in the direction sought with a large enough effect; inconclusive means small, poorly fitted or top-dose-only effect, or another doubt; inactive means no such curve, though single readings can be large; an effect the other way counts as inactive or inconclusive. Potency means the concentration at half of the fitted maximal effect.

SMILES	BAZ2B block	VDR inhibitor	HP1b binding inh	JMJD2A Tudor inh	G9a inh	PLK1 PBD inh	VDR confirm	VDR FP	VDR bla reporter	VDR cytotox
O=c1c2ccccc2nnn1Cc1ccccc1Cl	0%	7%	43%	25%	74%	-17%	·	·	·	·
O=C(Nc1ccc2c(c1)OCO2)OCc1ccccc1	-23%	-7%	18%	-15%	2%[12.7 µM]	0%	·	·	·	·
CCOC(=O)C1C(=O)NC(SCC(=O)Nc2nccs2)=C(C#N)C1c1ccccc1OCC (stereo not drawn)	-35%	35µM*	?	56µM*	1.6µM*	2.7µM*	12*	?	16%	?
CN(C)S(=O)(=O)N(CC(=O)NCCSCc1c(F)cccc1Cl)c1ccccc1	1%	-12%	31%	-6%	6%[59 µM]	·	·	·	·	·
Cc1cc(Br)cc2c1N(Cc1ccccc1OC(C)C)C(=O)C2=O	6.3µM*	13µM*	?	18µM*	8.9µM*	·	4*	3.5µM*	23µM*	?
CC(=O)NC1=CC(=O)c2nonc2C1=O	·	56µM*	-8%[57 µM]	?	·	·	2.5*	2.5µM*	2.9µM*	3.8µM*
Clc1ccc(C[n+]2csc3ccccc32)cc1	50µM*	50µM*	23%	50µM*	?	27µM*	15*	?	19%	4%
COc1ccccc1CCNC(=O)C(=O)NCC1OCCN1S(=O)(=O)c1ccc(C)cc1 (stereo not drawn)	-11%	-13%	44%	-16%	4%	1%	·	·	·	·
Cc1nnc(SCc2nc3ccccc3s2)n1-c1ccccc1	-3%	18%	24%	-10%	-24%[59 µM]	-15%	·	·	·	·
CCOc1ccc(C(=O)Cc2ccccc2)cc1	·	-11%	62%	10%	·	-4%	·	·	·	·
CCCc1nccn1S(=O)(=O)c1cc(Br)ccc1OC	3%	15%	36%	1%	-5%[59 µM]	·	·	·	·	·
CCOC(=O)/C(=C\c1ccc(OC(F)F)cc1)C1=Nn2c(nnc2-c2ccc(Cl)cc2)SC1	-34%	16µM*	?	-31%	?	?	6*	?	16µM*	13µM*
Cc1ccc(C2CC(c3cccs3)=NN2C(=O)CCl)cc1 (stereo not drawn)	-1%	?	17%[57 µM]	-10%	-31%	?	·	·	·	·
CCOC(=O)/C(C#N)=C1\C(=O)N(Cc2ccccc2)c2ccccc21	35µM*	28µM*	14µM*	20µM*	·	3.4µM*	6.7*	?	9%	11%
O=C(Nc1ccccc1C(=O)OCc1cc(=O)n2ccsc2n1)c1cccc(F)c1	-7%	-6%	36%	-19%	2%[59 µM]	·	·	·	·	·
CCOCCc1nn2c(=O)cc(COC(=O)c3cccc(C)c3)nc2s1	-2%	-7%	21%	-12%	-2%[59 µM]	·	·	·	·	·
CSc1ccc(CNC(=O)C2CCN(c3nnc(-n4cccc4CNc4ccc(C)cc4)s3)CC2)cc1	-8%	-7%	4%	?	5%[59 µM]	·	·	·	·	·
O=C(NCCc1ccc(Cl)cc1Cl)c1ccc2nc[nH]c2c1	-3%	-3%	58%	-3%	·	1%	·	·	·	·
O=C(Nc1ncnc2c1ncn2[C@@H]1O[C@H](/C=C/C(=O)N2CCN(c3ccc(F)cc3)CC2)[C@@H](O)[C@H]1O)c1ccccc1	·	·	·	·	·	0%	·	·	·	·
CCc1ccc(Cn2c(CNS(=O)(=O)c3ccc(C)c(C)c3)nc3cccnc32)cc1	-14%	-3%	26%[57 µM]	-25%	-4%[59 µM]	·	·	·	·	·
Cc1cccc(C(=O)Nc2ccc(C(=O)/C=C/c3ccncc3)cc2)c1	-5%	16µM*	17%	-24%	?	-13%	7.5*	6.3µM*	?	?
O=S(=O)(c1ccc(N=C2NN=C(c3cc(F)ccc3F)CS2)cc1)N1CCOCC1	23%	1.6µM*	-18%	-32%	11%	?	2.5*	?	-24%	?
CC(C)c1ccc(/C=C/c2[nH]c(=O)[nH]c(=O)c2[N+](=O)[O-])cc1	-30%	22µM*	12%	-2%	?	-6%	3.8*	?	?	29%
O=C(Nc1ccccc1)c1nc(S(=O)(=O)Cc2ccccc2F)ncc1Cl	·	·	·	·	·	·	2.5*	2.5µM*	3.3µM*	13µM*
NC(=O)c1ccc(NC(=O)CN2CCN(c3ccccc3)CC2)cc1	?	2%	42%	-11%	·	-1%	·	·	·	·
SMILES	BAZ2B block	VDR inhibitor	HP1b binding inh	JMJD2A Tudor inh	G9a inh	PLK1 PBD inh	VDR confirm	VDR FP	VDR bla reporter	VDR cytotox
CCc1cccc(NC(=O)Cn2ncc3c([nH]c4ccc(C)cc43)c2=O)c1	9%[57.1 µM]	16%	41%	0%	-4%[59 µM]	·	·	·	·	·
CCCOc1ccc(C(=O)CCNC(Cc2c[nH]c3ccccc23)C(=O)O)cc1 (stereo not drawn)	-20%	45µM*	44%	-8%	7.9µM*	5.3µM*	19*	?	12%	?
CC1CC(=O)C2=C(C1)Nc1ccccc1SC2c1ccc(F)cc1 (stereo not drawn)	-26%	-21%	36%	-11%	1%[59 µM]	3%	·	·	·	·
COc1ccc(C2C(C#N)=C(N)Nc3nc4ccccc4n32)cc1 (stereo not drawn)	3%	-14%	15%	-11%	?	-9%	·	·	·	·
O=C(/C=C/c1ccc([N+](=O)[O-])cc1)c1cccs1	-6%	?	7%	-17%[11.4 µM]	-4%	?	?	7.1µM*	?	-9%
COc1cccc(/C=C/c2[nH]c(=O)[nH]c(=O)c2[N+](=O)[O-])c1O	-8%	22µM*	-13%	-12%	?	?	21*	?	14%	24%
CCOC(=O)/C(=C/c1ccc(OC(F)F)cc1)C1=Nn2c(nnc2-c2ccc(Cl)cc2)SC1	·	8.9µM*	?	-36%	·	?	3.4*	3.5µM*	?	21µM*
O=C(O)CSc1cc(NS(=O)(=O)c2cccc([N+](=O)[O-])c2)c2ccccc2c1O	?	?	10µM*	-35%[11.4 µM]	2.5µM*	1.5µM*	5*	2.5µM*	?	?
CCC(C(=O)NCc1ccc(C)o1)n1nc(C)c2c(C)n(-c3ccccc3)nc2c1=O (stereo not drawn)	-11%	-27%	14%	-16%	·	-17%	·	·	·	·

Screens (PubChem)
